Measurements from PubChem BioAssay.
Active and inactive are the calls of the source.

Legend:
[1] = biological target: Albumin (Bos taurus) (UniProt P02769); assay: compounds binding labelled BSA control protein – biochemical, small-molecule microarray, Alexa647 label, 635/667 nm fluorescence, artefact control for SMM control protein annotation, profiling panel (AID 1118); conditions: BSA-A647 binding, fluorescence 635 nm, higher = more signal;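 also: score merges 667 nm emission intensity and signal-to-noise per printed compound spot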
[2] = probe aXIP binding to arrayed compounds – biochemical, NeuroSMM set, 635/667 nm fluorescence, primary screen (AID 1119); conditions: small-molecule microarray, higher = more signal, called active from +8 up or from −8 down;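 also: probe is the protein aXip251-270 applied at 1 µg/mL to compound-printed slides; binding of probe to printed compounds measured as 667 nm fluorescence plus signal to noise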
[3] = probe aNOTCH3 binding on compound microarray – biochemical, small-molecule microarray, 635/667 nm fluorescence, primary screen (AID 1120); conditions: higher = more signal;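 also: probe is a biotin-tagged antibody raised against NOTCH3 rather than NOTCH3 protein; score merges spot fluorescence near 667 nm with spot signal to noise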
[4] = probe aNOTCH2 binding on compound microarray – biochemical, small-molecule microarray, 635/667 nm fluorescence, primary screen (AID 1121); conditions: higher = more signal;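 also: score merges feature fluorescence read at 667 nm with its signal to noise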
[5] = biological target: Carbonic anhydrase 2 (Homo sapiens) (UniProt P00918); assay: compounds binding carbonic anhydrase 2 – biochemical, small-molecule microarray, Alexa647-labelled CAII, profiling panel (AID 1122); conditions: CAII-A647 binding fluorescence, higher = more signal
[6] = COS7 lysate on small-molecule microarray, probe aHis, 635 nm (AID 1123); conditions: COS7 cell lysate, fluorescence, higher = more signal;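 also: z-score combines 667nm fluorescence intensity with signal-to-noise per printed compound spot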
[7] = probe aLAP1 signal on lysate-treated microarray – cell lysate, small-molecule microarray, COS7 lysate, primary screen (AID 1124); conditions: probe aLAP1, fluorescence, higher = more signal;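 also: lysate comes from COS7 cells expressing LAP1 and is applied at 0.3 µg/mL; score merges spot fluorescence near 667 nm with signal-to-noise over triplicate slides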
[8] = tested on: Sam68 (KHDRBS1); assay: compounds binding KHDRBS1 protein – biochemical, small-molecule microarray, 635 nm fluorescence, primary screen (AID 1125); conditions: higher = more signal;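 also: score merges 667 nm channel intensity with signal to noise over triplicate slides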
[9] = tested on: Chordin-like protein 2 (CHRDL2); assay: compounds binding chordin-like 2 – biochemical, small-molecule microarray, 635 nm fluorescence, primary screen (AID 1126); conditions: fluorescence 635 nm, higher = more signal;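 also: printed compound slides probed with Chrdl2 protein at 4 µg/mL for 1 h at 4 C; score merges 667 nm emission intensity with signal to noise over three replicate slides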
[10] = biological target: Concanavalin-A (Canavalia ensiformis) (UniProt P02866); assay: compounds binding concanavalin A lectin – biochemical, small-molecule microarray, Alexa647 label, 635 nm, artefact control for SMM control protein annotation, primary screen (AID 1127); conditions: ConA-A647 binding fluorescence, higher = more signal;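 also: z combines 667 nm emission intensity with signal-to-noise across three replicate slides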
[11] = compounds binding Alexa647 anti-His antibody – biochemical, small-molecule microarray, 635 nm fluorescence, artefact control for SMM control protein annotation, primary screen (AID 1128); conditions: higher = more signal;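 also: score merges feature fluorescence with signal-to-noise for each printed compound spot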
[12] = tested on: Human papillomavirus type 1a E7 protein (residues 1-88); assay: HPV1a E7 small-molecule binders, primary screen, biochemical, small-molecule microarray, residues 1-88, 635 nm (AID 1129); conditions: small-molecule microarray binding, fluorescence 635 nm; higher = more signal
[13] = biological target: Focal adhesion kinase 1 (Homo sapiens) (UniProt Q05397); assay: PTK2 protein binding on printed compound slides – biochemical, small-molecule microarray, 635/667 nm fluorescence, BSA, DTT, primary screen (AID 1130); conditions: 635 nm fluorescence, higher = more signal;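 also: composite of spot emission at 667 nm and signal to noise over triplicate slides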
[14] = tested on: Fibrinogen (Alexa647-labelled); assay: Alexa647-fibrinogen binding to printed small molecules – biochemical, small-molecule microarray, 635/667 nm fluorescence, artefact control for SMM control-protein annotation, profiling panel (AID 1131); conditions: fibrinogen-A647 binding fluorescence, higher = more signal;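 also: z-score merges 667 nm fluorescence with per-spot signal-to-noise over triplicate slides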
[15] = biological target: Follistatin (Homo sapiens) (UniProt P19883); assay: FST protein binding to printed compounds – biochemical, small-molecule microarray, 635/667 nm fluorescence, primary screen (AID 1132); conditions: 635 nm fluorescence, higher = more signal
[16] = biological target: Fibroblast growth factor 2 (Homo sapiens) (UniProt P09038); assay: basic fibroblast growth factor binding to printed compounds – biochemical, small-molecule microarray, 635/667 nm fluorescence, primary screen (AID 1133); conditions: FGF2, fluorescence 635/667, higher = more signal
[17] = JC-1 mitochondrial potential readout, lung cancer cells – cell-based, A549, JC-1 fluorescence, basal, 24 h, 100 nL, profiling panel (AID 1138); conditions: higher = more signal;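 also: A549 lung adenocarcinoma cells under basal conditions with no added stimulus; test concentration not given here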
[18] = tested on: Lefty1; assay: Lefty1 protein binding to printed compounds – biochemical, small-molecule microarray, 635/667 nm fluorescence, primary screen (AID 1139); conditions: fluorescence 635/667, higher = more signal
[19] = tested on: wheat germ agglutinin (Triticum aestivum), Alexa647-labelled; assay: Alexa647-WGA lectin binding to printed small molecules – biochemical, small-molecule microarray, 635/667 nm fluorescence, artefact control for SMM control-protein annotation, profiling panel (AID 1140); conditions: WGA-A647 binding, 635 nm fluorescence, higher = more signal;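 also: score merges 667 nm feature emission with signal to noise over triplicate slides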
[20] = biological target: Luciferin 4-monooxygenase (Photinus pyralis) (UniProt P08659); assay: inhibition of purified Photinus pyralis luciferase – biochemical, luminescence, purified enzyme, 2006 set, primary screen (AID 1141); conditions: purified firefly luciferase, SteadyGlo luminescence, 30 min; higher = more signal, called active from +8 up or from −8 down;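 also: cell-free assay with purified firefly luciferase at 100 ng per well in PBS; test concentration not given here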
Chain of Luciferin 4-monooxygenase (Photinus pyralis) (P08659 whole entry, looked up): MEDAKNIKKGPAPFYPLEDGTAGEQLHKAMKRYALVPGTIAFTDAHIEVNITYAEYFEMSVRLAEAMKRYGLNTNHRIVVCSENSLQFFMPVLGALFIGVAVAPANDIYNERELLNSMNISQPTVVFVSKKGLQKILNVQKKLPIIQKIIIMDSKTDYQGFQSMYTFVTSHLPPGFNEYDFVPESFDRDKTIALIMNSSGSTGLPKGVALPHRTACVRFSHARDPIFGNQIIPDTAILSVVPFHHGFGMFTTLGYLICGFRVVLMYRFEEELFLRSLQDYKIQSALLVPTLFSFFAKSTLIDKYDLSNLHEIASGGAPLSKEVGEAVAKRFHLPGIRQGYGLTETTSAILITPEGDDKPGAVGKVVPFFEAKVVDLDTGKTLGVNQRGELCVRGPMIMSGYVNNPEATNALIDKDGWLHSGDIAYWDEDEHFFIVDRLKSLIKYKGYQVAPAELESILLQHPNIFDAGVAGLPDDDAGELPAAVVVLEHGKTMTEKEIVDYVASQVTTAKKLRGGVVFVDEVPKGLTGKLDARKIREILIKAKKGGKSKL

Chain of Albumin (Bos taurus) (P02769 whole entry, looked up): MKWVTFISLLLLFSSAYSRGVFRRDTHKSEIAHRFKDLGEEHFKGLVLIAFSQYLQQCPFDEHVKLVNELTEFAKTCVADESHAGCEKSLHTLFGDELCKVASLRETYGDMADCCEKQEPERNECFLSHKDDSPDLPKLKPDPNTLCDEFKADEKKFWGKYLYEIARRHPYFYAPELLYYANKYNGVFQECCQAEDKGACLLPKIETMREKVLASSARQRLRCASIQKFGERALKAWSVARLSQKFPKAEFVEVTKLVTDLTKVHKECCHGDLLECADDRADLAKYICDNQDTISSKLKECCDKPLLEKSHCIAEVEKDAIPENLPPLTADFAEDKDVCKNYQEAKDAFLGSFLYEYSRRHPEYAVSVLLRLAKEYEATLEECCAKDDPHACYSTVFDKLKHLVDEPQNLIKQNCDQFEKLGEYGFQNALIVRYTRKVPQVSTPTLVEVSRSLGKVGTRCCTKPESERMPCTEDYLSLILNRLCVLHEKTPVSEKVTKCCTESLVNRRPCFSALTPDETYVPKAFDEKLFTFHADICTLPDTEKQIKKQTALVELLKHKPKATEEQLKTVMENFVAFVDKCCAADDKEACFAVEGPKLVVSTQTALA
Chain of Follistatin (Homo sapiens) (P19883 whole entry, looked up): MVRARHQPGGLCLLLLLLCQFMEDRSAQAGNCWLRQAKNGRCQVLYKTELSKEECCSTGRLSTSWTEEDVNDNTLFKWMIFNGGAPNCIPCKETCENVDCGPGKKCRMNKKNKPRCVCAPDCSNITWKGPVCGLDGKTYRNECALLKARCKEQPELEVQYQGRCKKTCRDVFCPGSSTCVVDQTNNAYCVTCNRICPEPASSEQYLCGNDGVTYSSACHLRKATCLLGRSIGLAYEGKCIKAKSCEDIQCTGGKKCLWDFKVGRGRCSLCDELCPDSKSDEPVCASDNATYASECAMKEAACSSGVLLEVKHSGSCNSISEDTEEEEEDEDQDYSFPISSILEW
Chain of Focal adhesion kinase 1 (Homo sapiens) (Q05397 whole entry, looked up): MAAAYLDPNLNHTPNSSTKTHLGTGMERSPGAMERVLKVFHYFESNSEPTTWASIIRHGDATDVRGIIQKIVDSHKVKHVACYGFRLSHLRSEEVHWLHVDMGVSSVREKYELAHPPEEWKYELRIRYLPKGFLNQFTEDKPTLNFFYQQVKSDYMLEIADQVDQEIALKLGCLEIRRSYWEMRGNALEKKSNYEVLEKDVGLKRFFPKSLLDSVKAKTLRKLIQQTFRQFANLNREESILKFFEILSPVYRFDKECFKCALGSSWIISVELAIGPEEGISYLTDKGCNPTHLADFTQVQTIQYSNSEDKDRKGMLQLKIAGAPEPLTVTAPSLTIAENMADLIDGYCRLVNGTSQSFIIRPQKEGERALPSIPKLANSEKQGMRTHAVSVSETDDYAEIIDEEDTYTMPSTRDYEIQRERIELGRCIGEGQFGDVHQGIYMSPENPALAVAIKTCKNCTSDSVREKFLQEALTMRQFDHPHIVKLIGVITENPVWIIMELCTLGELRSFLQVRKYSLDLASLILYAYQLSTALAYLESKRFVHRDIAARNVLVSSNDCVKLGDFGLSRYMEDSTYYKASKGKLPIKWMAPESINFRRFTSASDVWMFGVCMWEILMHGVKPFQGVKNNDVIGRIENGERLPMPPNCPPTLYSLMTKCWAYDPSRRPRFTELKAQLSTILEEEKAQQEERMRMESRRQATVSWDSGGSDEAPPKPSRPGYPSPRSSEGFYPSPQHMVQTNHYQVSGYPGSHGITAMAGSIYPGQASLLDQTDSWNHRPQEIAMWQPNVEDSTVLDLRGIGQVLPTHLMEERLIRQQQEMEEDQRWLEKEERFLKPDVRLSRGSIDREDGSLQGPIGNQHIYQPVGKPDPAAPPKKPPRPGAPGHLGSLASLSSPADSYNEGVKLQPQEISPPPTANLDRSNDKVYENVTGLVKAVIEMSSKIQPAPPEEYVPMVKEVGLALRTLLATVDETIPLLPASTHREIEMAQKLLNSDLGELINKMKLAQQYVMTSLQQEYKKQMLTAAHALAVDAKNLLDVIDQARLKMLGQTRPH
Chain of Concanavalin-A (Canavalia ensiformis) (P02866 whole entry, looked up): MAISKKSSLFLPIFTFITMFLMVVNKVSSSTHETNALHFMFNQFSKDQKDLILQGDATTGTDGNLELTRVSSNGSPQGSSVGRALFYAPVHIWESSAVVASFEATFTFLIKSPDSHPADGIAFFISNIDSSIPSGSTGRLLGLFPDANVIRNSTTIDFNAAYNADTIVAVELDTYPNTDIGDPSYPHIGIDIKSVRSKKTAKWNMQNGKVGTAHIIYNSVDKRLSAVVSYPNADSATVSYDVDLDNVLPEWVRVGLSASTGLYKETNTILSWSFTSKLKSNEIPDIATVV
Chain of Fibroblast growth factor 2 (Homo sapiens) (P09038 whole entry, looked up): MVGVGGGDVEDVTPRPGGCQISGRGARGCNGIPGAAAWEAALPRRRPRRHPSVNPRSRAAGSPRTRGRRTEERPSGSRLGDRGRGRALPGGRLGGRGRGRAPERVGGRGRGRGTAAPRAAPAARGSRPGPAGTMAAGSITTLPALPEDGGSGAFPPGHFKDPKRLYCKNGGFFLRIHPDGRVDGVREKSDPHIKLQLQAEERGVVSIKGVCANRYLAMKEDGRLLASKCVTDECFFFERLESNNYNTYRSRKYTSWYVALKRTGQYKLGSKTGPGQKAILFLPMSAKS

| SMILES | composite z-score [1] | composite Z-score [2] | composite z-score [3] | composite z-score [4] | composite z-score [5] | composite z-score [6] | composite z-score [7] | composite z-score [8] | composite z-score [9] | composite z-score [10] | composite z-score [11] | composite z-score [12] | composite z-score [13] | composite z-score [14] | composite z-score [15] | composite z-score [16] | z-score [17] | composite z-score [18] | composite z-score [19] | z-score [20] |
| --- | --- | --- | --- | --- | --- | --- | --- | --- | --- | --- | --- | --- | --- | --- | --- | --- | --- | --- | --- | --- |
| COCCOC(=O)N1C(=O)[C@@]2(c3cc(C#CC4(O)CCCCCC4)ccc31)[C@H](c1ccccc1OCCO)N1[C@H](c3ccccc3)[C@H](c3ccccc3)OC(=O)[C@H]1[C@@H]2C(=O)Nc1nc2ccccc2s1 | 0.655 | -0.344 (inactive) | -0.0942 | -0.0843 | 0.53 | 1.16 | 0.417 | 1.16 | 0.478 | 1.18 | 1.84 | 1.21 | 0.862 | 0.805 | 1.39 | 1.16 | -1.56 | 1.5 | 1.14 | -2.53 (inactive) |
| C=CCN1C(=O)[C@@]2(O[C@@H](CCO)[C@H]([Si](C)(C)c3ccc(OC)cc3)[C@H]2C)c2cc(N(C=O)c3ccccc3)ccc21 | 0.377 | 0.459 (inactive) | -0.0918 | -0.0895 | 0.246 | 0.396 | 0.222 | 0.807 | -0.332 | 0.67 | 1.03 | 0.721 | -0.115 | 0.373 | 0.203 | 0.0479 | -0.688 | 0.124 | 0.918 | -1.66 (inactive) |
| COC(=O)C1=CC(c2ccc(CO)cc2)=CC(c2cccs2)N(C)C=C1C(=O)OC (stereo not given) | 0.208 | 0.875 (inactive) | -0.0023 | -0.14 | 0.589 | 2 | 0.387 | 0.494 | -1.14 | 0.494 | 1.48 | -0.351 | 1.18 | -0.141 | 0.23 | -0.485 | 1.08 | -0.116 | 0.84 | -0.822 (inactive) |
| CC(C)(C)OC(=O)CC[C@@]1(C(=O)NCc2ccccc2)N=C(c2ccc(OCCCO)cc2)O[C@@H]1c1ccccc1CN=[N+]=[N-] | 0.871 | 0.647 (inactive) | 0.33 | -0.0736 | 0.596 | 2.02 | 0.379 | 1.15 | -0.521 | 1.09 | 2.59 | 1.22 | -0.128 | 0.933 | 1.34 | 0.915 | 0.641 | 0.148 | 1.27 | -1.24 (inactive) |
| CC(C)(C)OC(=O)CC[C@@]12N=C(c3ccc(OCCCO)cc3)O[C@@H]1c1ccccc1CN(Cc1ccccc1)C2=O | -0.478 | 0.976 (inactive) | 0.0026 | -0.11 | 0.418 | 1.73 | -0.0961 | 1.31 | -0.0229 | 1.1 | 2.46 | 1.18 | 1.36 | 0.357 | 1.32 | 1.43 | 1.09 | 0.377 | 0.438 | -1.59 (inactive) |
| [N-]=[N+]=Nc1ccccc1[C@H]1OC(c2ccc(OCCCO)cc2)=N[C@@]1(Cc1ccccc1)C(N)=O | 0.869 | 0.382 (inactive) | 0.416 | 0.0521 | 0.623 | 0.798 | 0.577 | 1.31 | -0.751 | 1.16 | 2.59 | 1.21 | 0.0957 | 0.997 | 1.32 | 0.479 | 1.5 | 0.97 | 1.37 | -12.6 (active) |
| C=CCN1C(=O)[C@]2(O[C@H](CCn3cc([C@H](O)c4ccccc4)nn3)[C@@H]([Si](C)(C)c3ccc(OC)cc3)[C@@H]2C)c2cc(N3CCOC3=O)ccc21 | 0.318 | 0.2 (inactive) | -0.272 | -0.201 | 0.521 | 0.8 | 0.0004 | 0.745 | -0.526 | 0.804 | 1.13 | 1.13 | 0.783 | 0.811 | -0.447 | -0.408 | 1.89 | -0.351 | 0.514 | -0.678 (inactive) |
| Cc1ccc(S[C@]2(C(=O)NC3CC3)CC(=O)N(Cc3ccccc3C(F)(F)F)[C@@H]2c2ccc(CO)cc2I)cc1 | -1.2 | -0.275 (inactive) | -0.0311 | -0.0708 | 0.653 | 0.898 | 0.417 | 0.547 | -0.229 | -0.387 | -1.01 | 0.303 | -0.0823 | -0.763 | 1.25 | 0.0123 | 1.57 | -0.258 | 0.74 | -1.15 (inactive) |
| CCCCCN1CC=CC23O[C@@H]4/C=C\CCC(C)OC(=O)C4[C@H]2C(=O)N(CCCO)[C@@H]3C1=O (stereo not given in full) | -1.27 | 0.58 (inactive) | -0.357 | -0.161 | 0.97 | 0.1 | 1.62 | -0.237 | -1.15 | -0.521 | -1.7 | -0.719 | -0.249 | -1.63 | -1.3 | -0.965 | 0.684 | -1.2 | -1.08 | -0.637 (inactive) |
| COCCCNC(=O)[C@@]1(CCS(=O)(=O)c2ccccc2)N=C(c2ccc(OCCCO)cc2)O[C@H]1c1ccccc1CN=[N+]=[N-] | 0.91 | 0.582 (inactive) | 0.448 | 0.0763 | 0.528 | 2.3 | 0.561 | 1.22 | -0.308 | 1.12 | 2.56 | 1.21 | 1.17 | 0.989 | 1.4 | 1.53 | 0.579 | 0.578 | 1.24 | -0.888 (inactive) |
| O=C(NCc1ccccc1)[C@@H]1c2ccccc2C(=O)N(Cc2ccccc2Cl)[C@H]1c1ccc(CO)cc1 | -0.0154 | 1.24 (inactive) | 0.0749 | -0.0165 | 0.693 | 2.36 | 0.954 | 1.35 | 0.702 | 1.13 | 2.46 | 1.17 | 0.719 | 0.562 | 1.47 | 1.22 | 1.88 | 0.817 | 0.704 | -1.01 (inactive) |
